Screens (PubChem)
Shown are actives, neighbours in structure and some others; about 4.6% of the full set was active somewhere.
NLRP3 yeast inh: blocks the NALP3 inflammasome reconstituted in yeast; Yeast reconstituted NLRP3/ASC/caspase-1, beta-gal luminescence, 24 h; inhibition, % at 10 µM; 0.39% of 330,000 active; AID 2825;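 active means inhibition of 50% or more; inactive means inhibition below 50%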
tim23-1 inh: growth inhibitors of tim23-1 mutant yeast | S. cerevisiae tim23-1 growth, BacTiter-Glo luminescence, 24 h | inhibition, % at 20 µM | 1.3% of 330,000 active;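 active means growth inhibition of the mutant yeast at or above 50%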;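 further: temperature-sensitive mutant grown at 25 °C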
PfHsp90 set2: reduces growth (ATP signal) of yeast expressing P. falciparum Hsp90 | S. cerevisiae expressing PfHsp90, BacTiter-Glo ATP, 48 h; yeast lacking PDR1 and PDR3 efflux regulators | inhibition, % at 9.4 µM | 0.32% of 310,000 active | AID 504621;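 active means every replicate shows inhibition above about 80%, whatever the replicate mean, limit read from the data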
tim10-1 inh: inhibits growth of tim10-1 mutant yeast | S. cerevisiae tim10-1 ts strain growth, BacTiter-Glo, 24 h | inhibition, % at 20 µM | 2.2% of 330,000 active;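 active means inhibition of at least 40%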;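 further: mutant grown at 25 °C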
SKKanGAS inh: inhibitors of SKKanGAS S. pyogenes growth in kanamycin (SK-promoter or general growth effect); BacTiter-Glo, 6 h; 1.3% of 300,000 active; AID 1662; inhibition, % at 7.5 µM;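 active means mean replicate score, as percent of positive control median, at least 50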;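 further: strain carries kanamycin resistance gene driven by streptokinase promoter and grows in 40 µg/ml kanamycin; loss of luminescence reflects streptokinase promoter inhibition or plain growth inhibition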
TIM10 inh: growth inhibitors of TIM10 yeast strain; inhibition, % at 10 µM; S. cerevisiae TIM10 strain growth, BacTiter-Glo luminescence, 24 h; 1.4% of 330,000 active;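 active means inhibition of 40% or more at the single tested concentration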;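 further: wild-type TIM10 isogenic control strain grown at permissive 25 °C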
Large screens that a line does not name were inactive.

COc1ccccc1N=C1NC(=O)/C(=C/c2ccc(N(C)C)cc2)S1	SKKanGAS inh 56
CCOc1ccc(CCNC(=O)COC(=O)c2cc(=O)[nH]c3ccccc23)cc1OCC	none
CC(NS(=O)(=O)OCC(Cl)(Cl)Cl)c1ccc(C(C)(C)C)cc1 (configuration not stated)	SKKanGAS inh 92.9 (no result: NLRP3 yeast inh, tim23-1 inh, tim10-1 inh, TIM10 inh)
COc1cc(C2CC(=O)c3c(O)cc(O)cc3O2)ccc1O (configuration not stated)	none
Cc1ccc(S(=O)(=O)/N=C2\C=C(NS(=O)(=O)c3ccccc3)C(=O)c3ccccc32)c(C)c1	none (no result: NLRP3 yeast inh, tim23-1 inh, tim10-1 inh, SKKanGAS inh, TIM10 inh)
COc1cccc2sc(Nc3nnc(-c4ccc(F)cc4)o3)nc12	SKKanGAS inh 88.3
CCC1C/C(=C\c2cccnc2)C(=O)/C(=C/c2cccnc2)C1 (configuration not stated)	PfHsp90 set2 100 (no result: NLRP3 yeast inh, tim23-1 inh, tim10-1 inh, SKKanGAS inh, TIM10 inh)
COc1nc(OC)nc(Oc2ccc([N+](=O)[O-])cc2Cl)n1	none
c1ccc(-c2c3ccccc3nc3[nH]c4ccccc4c23)cc1	SKKanGAS inh 96.1
O=C(CSc1nc2c(cnn2-c2ccccc2)c(=O)[nH]1)N1N=C(c2cccs2)CC1c1ccc(F)cc1 (configuration not stated)	SKKanGAS inh 50.6
Cc1cccc(-n2[nH]c3c4c(ccc3c2=O)C(=O)c2ccccc2C4=O)c1	SKKanGAS inh 79.6
Cc1nn(Cc2ccccc2)c(C)c1C(=O)OCC(=O)c1cc(C)n(C2CC2)c1C	none
O=C1NCCOC(=O)[C@H](Cc2ccc(F)cc2)C/C=C\C[C@@H]1CC(=O)N(CCO)Cc1ccccc1	none (no result: SKKanGAS inh)
C/C(=N\NC(=O)c1cc2ccccc2cc1O)c1cc2ccccc2o1	SKKanGAS inh 77.8
CC1(C)S[C@@H]2[C@H](NC(=O)COc3ccccc3)C(=O)N2C1C(=O)OCc1cc2ccccc2n1S(=O)(=O)c1ccccc1 (some centres not stated)	SKKanGAS inh 78 (no result: NLRP3 yeast inh, tim23-1 inh, PfHsp90 set2, tim10-1 inh, TIM10 inh)
C(/CCc1ccccc1)=N\Nc1nc2ccccc2[nH]1	none
COc1ccc(CCNC(=O)c2cc(C3CC3)on2)cc1OC	none
CC(=O)Nc1ccccc1OCC(=O)NCCc1ccc(Cl)cc1Cl	none
O=c1[nH]c2ccc(Cl)cc2c(-c2ccccc2)c1SC(=S)N1CCOCC1	SKKanGAS inh 84.0
COc1ccccc1NC(=O)Cc1nnc(SCC(=O)NC2CCCC2)n1C	none
COc1cccc(-n2cnnn2)c1	none (no result: PfHsp90 set2)
CCc1cc2c(=O)c(-c3nc(C)cs3)coc2cc1O	none
COc1ccc(-c2csc(NC(=O)C3CCN(C(=O)c4ccc(F)cc4)CC3)n2)cc1OC	none
CC1(C)Cc2ccccc2-c2nc(NCCCO)n(-c3ccccc3)c(=O)c21	none
COc1ccc(S(=O)(=O)NNC(=O)c2ccccc2-n2cccc2)cc1	none
Cc1ccc(S(=O)(=O)N/N=C\c2ccc3c(c2)OCO3)c(C)c1	none
NC(=O)N/N=C/c1ccc([N+](=O)[O-])o1	none (no result: SKKanGAS inh)
CCCCC(CC)CN1C(=O)/C(=C/c2ccncc2)SC1=S (configuration not stated)	SKKanGAS inh 86.5 (no result: PfHsp90 set2)
Cc1cc(Cl)ccc1OCC(O)CNCCc1ccc(S(N)(=O)=O)cc1 (configuration not stated)	none
O=C1NC[C@@H](Cc2cccc3ccccc23)N(CCCCC2CCCCC2)C1=O	SKKanGAS inh 82
CCCNC(=O)c1ccc(N2CCC3(CC2)CC(c2cccc(Br)c2)=NO3)c(NC(=O)c2ccc(Cl)c([N+](=O)[O-])c2)c1	none
NCCCC[C@H]1CNC(=O)C(=O)N1CCCCC1CCCCC1	none
c1ccc(-c2cn(-c3ccccc3)c3ncnc(N4CCCCC4)c23)cc1	SKKanGAS inh 67
COC(=O)CN(C)C(=O)c1cccc(OC2CCN(S(=O)(=O)N(C)C)CC2)c1	none
O=c1c2c([N+](=O)[O-])cc([N+](=O)[O-])cc2sn1Cc1ccccc1	SKKanGAS inh 85.4
Cc1cc(C)n(-c2nc(SCC(=O)O)c3c4c(sc3n2)CCCC4)n1	SKKanGAS inh 57.4 (no result: PfHsp90 set2)
COc1ccc(C(=O)N2CCc3c([nH]c4ccccc34)C2C(F)(F)F)cc1 (configuration not stated)	SKKanGAS inh 52
O=C(Nc1nnc(-c2ccc3c(c2)OCCO3)o1)c1ccc(Cc2ccccc2)cc1	SKKanGAS inh 101.7
Cc1ccc(Nc2nc(N)c([N+](=O)[O-])c(N3CCCC(C)C3)n2)cc1C (configuration not stated)	PfHsp90 set2 132.1
Cc1sc2ncnc(Sc3nnnn3-c3ccc(Cl)cc3)c2c1C	SKKanGAS inh inconclusive
O=C(Nc1cccc(C(F)(F)F)c1)C(SCCO)c1ccccc1 (configuration not stated)	none
CC1CN(C=O)CC(C)N1CCN1C(C)CN(C=O)CC1C (configuration not stated)	none (no result: NLRP3 yeast inh, tim23-1 inh, tim10-1 inh, SKKanGAS inh, TIM10 inh)
O=c1cc(N2CCCCC2)c(-c2ccccc2)nn1Cc1cccc(Cl)c1	SKKanGAS inh 52.4
CCN(CC)CCSc1nnc2c3cc(C)ccc3n(Cc3ccccc3)c2n1	none (no result: PfHsp90 set2)
CC1CCCCN1S(=O)(=O)c1ccc(C(=O)Nc2nnc(-c3ccccc3Cl)o2)cc1 (configuration not stated)	SKKanGAS inh 97
CN(C(=O)c1ccc(NC(=O)Cc2cccc(NC(=O)C3CCCN(C(=O)CCc4ccccc4)C3)c2)cc1)C1CC1 (configuration not stated)	none (no result: NLRP3 yeast inh, tim23-1 inh, tim10-1 inh, SKKanGAS inh, TIM10 inh)
COc1ccc(CN(C)S(=O)(=O)c2nnc(NC(=O)c3cccc(F)c3)s2)cc1OC	SKKanGAS inh 60.2
COc1ccc(Nc2nc(Nc3ccc(OC)cc3)nc(-n3[nH]c(=O)c(C)c3C)n2)cc1	SKKanGAS inh 87.1 (no result: PfHsp90 set2)
COc1c(CC=C(C)C)cc(C2CC(=O)c3c(O)cc(O)cc3O2)c(CC=C(C)C)c1O (configuration not stated)	SKKanGAS inh 108.5 (no result: PfHsp90 set2)
CCOc1ccc(C(=O)NC(=S)Nc2cccnc2)cc1	none
Cc1cc(Oc2ccc(Cl)cc2)nc(-c2ccccc2O)n1	SKKanGAS inh 52.8
CCOC(=O)c1cnn(-c2nc(-c3cccc(F)c3)cs2)c1C(F)(F)F	SKKanGAS inh 64.2
O=c1c2c(n3nnnc3n1Cc1ccccc1)-c1ccccc1CC21CCCC1	SKKanGAS inh 64.6
c1ccc(-c2nn(-c3ccccc3)[n+](-c3ccccc3)n2)cc1	none (no result: NLRP3 yeast inh, tim23-1 inh, tim10-1 inh, SKKanGAS inh, TIM10 inh)
Cc1ccc(C(=O)NNC(=O)CSc2n[nH]c(-c3cccnc3)n2)cc1	none
O=c1c2ccccc2nc2n1CCS2	none (no result: PfHsp90 set2)
c1ccc(-c2noc(-c3ccccc3-c3ccccc3)n2)cc1	SKKanGAS inh 75
O=C1CC(c2ccco2)CC(O)=C1C=Nc1cc(Cl)ccc1O (configuration not stated)	none
CC1(C)CCCN(C(=O)N2c3ccccc3Sc3ccccc32)C1	SKKanGAS inh 80
CCCN(C(=O)c1cc(S(=O)(=O)N2CCCCCC2)ccc1OC)C1CCS(=O)(=O)C1 (configuration not stated)	none
O=C(NC1CCCC1)C(c1ccco1)N(C(=O)c1ccco1)c1ccccc1 (configuration not stated)	none
O=C(NNC(=O)c1ccccc1F)c1cccc(-n2cccc2)c1	none
CCOC(=O)c1cnc(-n2nc(C)cc2C)nc1Nc1ccc(C)cc1	SKKanGAS inh 95 (no result: NLRP3 yeast inh, tim23-1 inh, tim10-1 inh, TIM10 inh)
Cc1cc(/C=C(\C#N)C(=O)NCc2cccs2)c(C)[nH]1	none
